For one assay, the system named is C33A. The experiment in a line: Primary qHTS to identify gynecologic anti-cancer compounds using libraries of approved drugs and bioactive compounds (AID 1345084). Note: nearly all actives have a fitted effect of over 55% in size. As to conditions: Gynecologic cancer cell panel viability, ATPlite luminescence, 48 h; series mostly up to 57.5 µM. The gist of the method: (§1)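 ATP-based viability (ATPlite), 1,000 cells/well, 16 h pre-incubation, 48 h compound at 37 C, 5% CO2, 15 min RT before read.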

The test system of another assay is CAOV3. The description is as above. Conditions: Gynecologic cancer cell panel viability, ATPlite luminescence, 48 h; series mostly up to 57.5 µM. The gist of the method: as §1
For another assay, the system named is Es-2. The assay is described as above. Conditions: Gynecologic cancer cell panel viability, ATPlite luminescence, 48 h; series mostly up to 57.5 µM. In outline:
as §1
(In general: Cellular ATP, detected with luciferase, serves as a proxy for viable cell number.)

The test system of a further assay is HeLa. The assay is described as above. Conditions: Gynecologic cancer cell panel viability, ATPlite luminescence, 48 h; series mostly up to 57.5 µM. The gist of the method:
as §1

The next assay has as its system JEG-3. The description is as above. As to conditions: Gynecologic cancer cell panel viability, ATPlite luminescence, 48 h; series mostly up to 57.5 µM. The gist of the method: as §1
Another assay has as its system PA-1. The assay is described as above. Conditions: Gynecologic cancer cell panel viability, ATPlite luminescence, 48 h; series mostly up to 57.5 µM. The gist of the method: as §1
In another assay the test system is Tov112D. The assay is described as above. Conditions: Gynecologic cancer cell panel viability, ATPlite luminescence, 48 h; series mostly up to 57.5 µM. The gist of the method: as §1
A further assay has as its system MCC-13. The assay can be described thus: qHTS assay to identify novel small-molecules to repurpose for Merkel cell carcinoma treatment (AID 1296009). Note: nearly all actives have a fitted effect of over 60% in size. As to conditions: MCC and control cell lines, CellTiter-Glo viability, 72 h; series mostly up to 46 µM. The gist of the method:
(§2)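 Dose-response viability screen; 72 hr exposure at 37 degree celsius; CellTiter-Glo added, 10 min room temperature, luminescence read; RLUs scaled between no-cell and DMSO wells.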
In general terms: Quantitative high-throughput screening tests each substance at several concentrations.

Another assay relates to MKL-1. The description is as above. Conditions: MCC and control cell lines, CellTiter-Glo viability, 72 h; series mostly up to 46 µM. The gist of the method: as §2
For a further assay, the system named is MKL-2. Described as above. As to conditions: MCC and control cell lines, CellTiter-Glo viability, 72 h; series mostly up to 46 µM. In outline:
as §2

The next assay relates to UISO. The assay is described as above. Conditions: MCC and control cell lines, CellTiter-Glo viability, 72 h; series mostly up to 46 µM. In outline:
as §2

The subject of another assay is WaGa. Described as above. Conditions: MCC and control cell lines, CellTiter-Glo viability, 72 h; series mostly up to 46 µM. In outline:
as §2

A further assay deals with CASKI. The assay can be described thus: Primary qHTS to identify gynecologic anti-cancer compounds using libraries of approved drugs and bioactive compounds (AID 1345084). Note: nearly all actives have a fitted effect of over 55% in size. Conditions: Gynecologic cancer cell panel viability, ATPlite luminescence, 48 h; series mostly up to 57.5 µM. In outline: as §1
In a further assay the test system is Hek293T. Described as above. Conditions: Gynecologic cancer cell panel viability, ATPlite luminescence, 48 h, control line for the selectivity index; series mostly up to 57.5 µM. The gist of the method:
as §1

Another assay deals with OV90. The assay is described as above. Conditions: Gynecologic cancer cell panel viability, ATPlite luminescence, 48 h; series mostly up to 57.5 µM. The gist of the method:
as §1

The next assay has as its system SKOV3. The description is as above. As to conditions: Gynecologic cancer cell panel viability, ATPlite luminescence, 48 h; series mostly up to 57.5 µM. In outline: as §1
For another assay, the system named is Tov-21-G. Described as above. As to conditions: Gynecologic cancer cell panel viability, ATPlite luminescence, 48 h; series mostly up to 57.5 µM. The gist of the method:
as §1

Assay [1] is described as follows: Drug repurposing screens with cells derived from glioblastoma tumor samples (AID 1345199). Note: nearly all actives have a fitted effect of over 40% in size. As to conditions: GBM patient neurospheres viability, ATP luminescence, 48 h. In outline: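 Primary testing used CD133+ neurospheres from four GBM patients, seven concentrations, 48 h exposure and ATP-based viability; confirmation added three slower-growing patient lines.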

The mark [2] stands for this setting: at 45.9 µM (top of the series), tumour line B.
The mark [3] stands for this setting: at 46.1 µM (top of the series), tumour line C.
The mark [4] stands for this setting: at 45.9 µM (top of the series), tumour line D.
The mark [5] stands for this setting: at 46 µM (top of the series), tumour line A.

Inconclusive results are not listed. Some structures have more than one record in an assay (separate samples or runs), and their calls can disagree. The source made the active and inactive calls. Calls come from the whole dose curve; as a rule, active = well fitted curve in the direction sought with a large enough effect; inconclusive = small, poorly fitted or top-dose-only effect, or another doubt; inactive = no such curve, though single readings can be large; an effect the other way counts as inactive or inconclusive.
% is set by controls: 0 for no effect and ±100 for the full control effect; potency is the fitted concentration of half-maximal effect.

For `Cc1cc(N)c2ccccc2[n+]1CCCCCCCCCC[n+]1c(C)cc(N)c2ccccc21`, the Potency entry with C33A, in the assay on Es-2, with HeLa, with JEG-3 and with Tov112D was “inactive” throughout. The Potency is 14.1 µM (active) in the assay on CAOV3 and 22.4 µM (active) with PA-1.

`CC(C)C(=O)c1c(C(C)C)nn2ccccc12`: the Potency entry in the assay with MCC-13, in the assay on MKL-1, with MKL-2, in the assay with UISO, in the assay on WaGa and in the assay with C33A was “inactive” in each case. Besides, the Potency result in the assay on CASKI, in the assay with Es-2, with HeLa, in the assay with Hek293T, in the assay on JEG-3 and with OV90 was “inactive” throughout. In addition, the Potency result in the assay on PA-1, with SKOV3, with Tov-21-G and with Tov112D was “inactive” each time. In addition, the figures for the activity, negative = cell killing in assay [1] (setting [2]) and in [1] (setting [3]) were -5.19% (inactive) and -20.7% (inactive), respectively. The Potency in assay [1] (tumour line A) is 8.91 µM (active).

Turning to `CCN(CC)CCCC(C)Nc1c2ccc(Cl)cc2nc2ccc(OC)cc12` (stereo unspecified), the Potency in the assay with MCC-13 was 23.7 µM (active); with MKL-1 it was 15 µM (active); with MKL-2, 3.35 µM (active); with WaGa, 26.6 µM (active); with C33A, 12.6 µM (active) and inactive; in the assay on OV90, 8.91 µM (active). Also, the Potency result with Es-2, with HeLa and in the assay on Tov112D was “inactive” each time.

For `CCCCOC(=O)c1ccc(O)cc1`, the Potency entry in the assay on MCC-13, with MKL-1, in the assay on MKL-2, with UISO, in the assay with WaGa and in the assay with C33A was “inactive” throughout. The Potency result with CAOV3, with CASKI, in the assay on Es-2, in the assay with HeLa, in the assay with Hek293T and in the assay with JEG-3 was “inactive” each time. For the same compound, the Potency entry in the assay on OV90, in the assay on PA-1, with SKOV3, in the assay with Tov-21-G and with Tov112D was “inactive” in each case. Further, the figures for the activity, negative = cell killing in assay [1] (setting [2]), in assay [1] (setting [4]) and in [1] (setting [3]) were -17.3% (inactive), -11.1% (inactive) and 26.3% (inactive), respectively.

Turning to `CC1(C)CO[C@@H](CC(=O)O)CN1`, the Potency result in the assay on MCC-13, in the assay with MKL-1, with MKL-2, with UISO, in the assay on WaGa and with C33A was “inactive” each time. Moreover, the Potency result in the assay with CAOV3, in the assay with CASKI, in the assay with Es-2, in the assay with HeLa, with JEG-3 and with OV90 was “inactive” throughout. For the same compound, the Potency result with PA-1, in the assay with SKOV3, in the assay with Tov-21-G and in the assay on Tov112D was “inactive” each time. The activity, negative = cell killing is -8.88% (inactive) in assay [1] (setting [2]), -5.5% (inactive) in assay [1] (setting [4]), -28.2% (inactive) in [1] (setting [5]) and -15.1% (inactive) in assay [1] (setting [3]).

As for `CC1(C)OC(=O)NC1=O`, the Potency result in the assay on MCC-13, in the assay with MKL-1, in the assay with MKL-2, with UISO, in the assay on WaGa and with C33A was “inactive” in each case. The Potency result with CAOV3, in the assay with CASKI, with Es-2, with HeLa, in the assay on Hek293T and in the assay on JEG-3 was “inactive” throughout. In addition, the Potency entry in the assay on OV90, in the assay with PA-1, with SKOV3, in the assay with Tov-21-G and with Tov112D was “inactive” in each case. Also, the activity, negative = cell killing is -11.2% (inactive) in assay [1] (setting [2]), -10.8% (inactive) in assay [1] (setting [4]), -19.4% (inactive) in assay [1] (setting [5]) and 10.3% (inactive) in [1] (setting [3]).

Take `O=C(O)CN1C(=O)c2cccc3cccc(c23)C1=O`: the Potency result with MCC-13, with MKL-1, with MKL-2, in the assay with UISO, in the assay on WaGa and with C33A was “inactive” throughout. The Potency entry in the assay with CASKI, in the assay with Es-2, in the assay with HeLa, with Hek293T, with JEG-3 and in the assay with OV90 was “inactive” throughout. In addition, the Potency entry in the assay with PA-1, with SKOV3, with Tov-21-G and in the assay with Tov112D was “inactive” each time. In addition, the activity, negative = cell killing in assay [1] (setting [2]) was -8.91% (inactive); in assay [1] (setting [4]), -13.3% (inactive); in [1] (setting [5]), -27.1% (inactive); in [1] (setting [3]), -19.2% (inactive).

The values above are taken from PubChem BioAssay (NCATS).
